Drawing on PubChem BioAssay (NCATS), this text covers Potency, activity change, negative = inhibition and activity, negative = inhibition for 14 compounds.

Assay [1] concerns the target Lysosomal acid glucosylceramidase (Homo sapiens) (UniProt P04062). Nature of the assay: Glucocerebrosidase-p2 (AID 348; in the data active = potency below about 10 µM; note: potency is the fitted concentration of half-maximal effect). To be noted: purified GBA, blue fluorogenic substrate, 40 min. The method, boiled down:
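Normal human glucocerebrosidase (0.2 nM) with blue fluorogenic substrate (80 uM final) in citrate/phosphate pH 5.9 with 10mM sodium taurocholate, 0.01% tween-20; 40 min RT, NaOH/glycine stop; fluorescence Ex 365/Em 440; AC50 from a titration from 0.6 nM upwards.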

The nature of assay [2]: AP1 Signaling Pathway (AID 357). Note: % is set by controls: 0 for no effect and ±100 for the full control effect. To be noted: ME-180 AP-1-bla reporter, EGF-induced, beta-lactamase ratio, 5 h; at 7.69 µM (top of the series) unless noted. The method, boiled down:
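AP-1-bla ME-180 cells with beta-lactamase reporter under AP-1 response element, stimulated with EC50 EGF; compounds titrated, 5 hours at 37 degrees Celsius. CCF4 read at 460/530 nm ratio; positive and negative modulators judged by AC50.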

Assay [3] can be described thus: NFAT Signaling Pathway (AID 444).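 Note: carbachol stimulus at about its EC50 of 1 µM final; % is set by controls: 0 for no effect and ±100 for the full control effect.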 The note with it: Jurkat NFAT-bla M1, carbachol, beta-lactamase ratio, 5 h; at 7.69 µM (top of the series) unless noted. The method, boiled down:
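Jurkat cells carrying an NFAT-driven β-lactamase reporter and co-transfected muscarinic M1 receptor were treated with compound plus carbachol (1 uM final, an EC50 level) for 5 h at 37 °C. CCF4 loading followed for 1 h at RT; 460/530 nm ratio gave %activity.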

In assay [4] the target is Glucocorticoid receptor (Homo sapiens) (UniProt P04150). Kind of assay: GR-GFP Redistribution (AID 450;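 active = compounds whose dose series gives a full or clear partial fitted curve of increased nuclear translocation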; note: potency is the fitted concentration of half-maximal effect). The note with it: U2OS GR-GFP nuclear translocation, laser cytometry, 2 h.
For assay [5] the target is unchanged. Nature of the assay: GR-EFC Redistribution (AID 451; calls by dose curve; note: potency is the fitted concentration of half-maximal effect). The note with it: CHO-K1 GR-EFC translocation, beta-gal luminescence, 2 h. Summed up: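 CHO-K1 cells stably expressing nuclear-localized β-gal enzyme acceptor and GR fused C-terminally to the enzyme donor fragment; ligand-driven nuclear translocation restores β-gal by complementation. Compounds titrated up to 46 uM final, 2 h at 37 °C; luminescence read.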

Assay [6] addresses Mitogen-activated protein kinase 10 (Mus musculus) (UniProt Q61831). Nature of the assay: JNK3 AlphaScreen Assay (AID 530).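 Note: kinase came from lysate of stimulated human HepG2 cells; % is set by controls: 0 for no effect and ±100 for the full control effect.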 The note with it: JNK3 lysate, c-Jun phosphorylation; series mostly up to 11.4 µM. Summed up: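 Biotinylated GST-cJun(1-79) served as substrate for JNK3 in HepG2 lysates stimulated with IL-1beta and TNF-alpha. ATP was 10 uM final, pH 7.6. Ser73 phosphorylation was quantified by AlphaScreen (680 nm excitation).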
For orientation: In Alpha technology, singlet oxygen from a donor bead excites a nearby acceptor bead.

In assay [7] the target is 3',5'-cyclic-AMP phosphodiesterase 4B (Homo sapiens) (UniProt Q07343). Kind of assay: qHTS Assay for Inhibitors of PDE-IV (AID 607; active = well fitted activation curve with a large enough effect in the main read-out, with a control signal flat, not every such curve was filed as active; note: % of control where 0% means no effect). The note with it: HEK293 ACTOne CNG channel cells, membrane potential fluorescence; series mostly up to 22.9 µM. The method, boiled down: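 Live HEK293 cells with a modified cyclic nucleotide-gated (CNG) channel report intracellular cAMP via membrane-potential dye fluorescence (ex 535/em 590 nm). Endogenous PDE-IV was targeted. Compounds were tested at up to 22.9 uM final; RO 20-1724 100 uM served as control.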
In general terms: In qHTS, concentration-response curves come from the screen itself.

The nature of assay [8]: Stat Signaling Pathway (AID 446).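 Note: ME-180 cervical cancer cells given 40 pM IL-6 alongside compound; SIE-controlled beta-lactamase reporter measured as 460/530 nm FRET emission ratio; % is set by controls: 0 for no effect and ±100 for the full control effect.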 The note with it: ME-180 (cervical carcinoma) SIE beta-lactamase reporter, IL-6 stimulated, 5 h; at 7.69 µM (top of the series) unless noted. Summed up: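 Overnight-plated ME-180 cells bearing a STAT Inducible Element beta-lactamase reporter; 5 h co-exposure to compound and 40 pM IL-6; values normalized to 300 pM IL-6 and 125 nM JAK inhibitor controls.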
For assay [9], the target named is Cytochrome P450 2C19 (Homo sapiens) (UniProt P33261). Kind of assay: qHTS Assay for Inhibitors and Substrates of Cytochrome P450 2C19 (AID 899; active = well fitted curve in the direction sought with a large enough effect; an effect the other way counts as inactive or inconclusive; note: nearly all actives have a fitted effect of over 60% in size; note: potency is the fitted concentration of half-maximal effect). To be noted: recombinant CYP2C19, luciferin-H EGE luminescence; series mostly up to 11.4 µM. Summed up: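 NADPH-dependent conversion of Luciferin-H EGE (10uM, at KM) by 5nM enzyme in 50mM KPO4, 60 min at 37C following 10 min compound preincubation. Stopped with luciferin detection buffer; luminescence read after 20 min.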

Assay [10] addresses Ubiquitin carboxyl-terminal hydrolase 1 (Homo sapiens) (UniProt O94782). Kind of assay: Inhibitors of USP1/UAF1: Pilot qHTS (AID 504865; active = well fitted curve in the direction sought with a large enough effect; an effect the other way counts as inactive or inconclusive;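 note: rhodamine fluorescence freed from ubiquitin-rhodamine substrate followed over time; top concentration of the series differs between compounds; % is set by controls: 0 for no effect and ±100 for the full control effect; nearly all actives have a fitted effect of over 35% in size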). To be noted: purified USP1/UAF1, Ub-rhodamine cleavage fluorescence; series mostly up to 114 µM. Summed up: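 Enzyme-free wells gave the negative control, while test wells held 1nM USP1/UAF1 preincubated with compound for 15 min at room temperature. Ub-Rho at 150nM final started the reaction, and fluorescence at 480/540 nm was recorded kinetically.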

Unmarked numbers belong to inactive results. Inconclusive results are not listed. Calls of active or inactive are those of the source. Unless noted, calls come from the whole dose curve; as a rule, active = well fitted curve in either direction with a large enough effect (not every such curve was filed as active); inconclusive = small, poorly fitted or top-dose-only effect, or another doubt; inactive = flat fitted curve, though single readings scatter.

Sequence of Glucocorticoid receptor (Homo sapiens) (P04150 whole entry, looked up, the tested form may be a part): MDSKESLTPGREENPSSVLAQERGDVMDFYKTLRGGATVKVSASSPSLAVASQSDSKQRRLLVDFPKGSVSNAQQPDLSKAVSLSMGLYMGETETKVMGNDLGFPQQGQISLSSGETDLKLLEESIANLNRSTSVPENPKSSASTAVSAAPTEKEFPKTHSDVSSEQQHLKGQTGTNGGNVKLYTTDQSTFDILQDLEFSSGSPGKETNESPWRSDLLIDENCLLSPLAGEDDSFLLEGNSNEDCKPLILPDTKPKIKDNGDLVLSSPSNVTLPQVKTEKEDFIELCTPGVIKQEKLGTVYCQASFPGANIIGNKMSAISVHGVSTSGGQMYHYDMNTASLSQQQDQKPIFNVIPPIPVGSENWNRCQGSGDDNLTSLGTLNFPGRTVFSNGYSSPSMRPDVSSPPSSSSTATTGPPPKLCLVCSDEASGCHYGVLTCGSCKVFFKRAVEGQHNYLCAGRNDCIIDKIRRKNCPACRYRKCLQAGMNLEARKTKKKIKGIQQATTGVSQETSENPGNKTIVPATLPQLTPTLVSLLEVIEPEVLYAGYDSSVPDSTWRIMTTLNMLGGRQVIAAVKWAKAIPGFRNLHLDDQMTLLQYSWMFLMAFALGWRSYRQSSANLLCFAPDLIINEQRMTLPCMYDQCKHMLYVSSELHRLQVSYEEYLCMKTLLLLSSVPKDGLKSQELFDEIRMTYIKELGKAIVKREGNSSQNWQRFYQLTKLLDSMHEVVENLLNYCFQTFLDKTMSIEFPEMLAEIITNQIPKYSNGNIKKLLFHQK
Sequence of 3',5'-cyclic-AMP phosphodiesterase 4B (Homo sapiens) (Q07343 whole entry, looked up): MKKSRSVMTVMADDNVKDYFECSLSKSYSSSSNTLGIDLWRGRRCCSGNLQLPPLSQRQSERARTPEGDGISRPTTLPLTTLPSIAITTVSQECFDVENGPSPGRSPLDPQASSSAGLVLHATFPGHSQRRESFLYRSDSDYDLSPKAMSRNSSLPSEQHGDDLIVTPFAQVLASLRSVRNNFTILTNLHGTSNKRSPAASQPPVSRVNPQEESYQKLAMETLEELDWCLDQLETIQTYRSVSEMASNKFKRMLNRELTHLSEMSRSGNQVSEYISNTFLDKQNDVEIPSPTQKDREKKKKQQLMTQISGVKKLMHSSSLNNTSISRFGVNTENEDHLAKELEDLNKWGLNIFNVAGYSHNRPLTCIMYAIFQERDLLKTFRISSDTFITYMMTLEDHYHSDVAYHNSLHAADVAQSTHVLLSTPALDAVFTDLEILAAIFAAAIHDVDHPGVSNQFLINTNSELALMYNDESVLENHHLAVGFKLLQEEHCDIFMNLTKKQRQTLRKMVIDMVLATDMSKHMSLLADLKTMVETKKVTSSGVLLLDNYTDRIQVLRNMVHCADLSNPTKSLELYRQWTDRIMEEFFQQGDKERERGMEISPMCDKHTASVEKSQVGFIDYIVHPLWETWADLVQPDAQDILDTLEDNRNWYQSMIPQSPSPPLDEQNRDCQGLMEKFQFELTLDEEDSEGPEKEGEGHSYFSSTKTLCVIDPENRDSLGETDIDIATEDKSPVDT
Sequence of Lysosomal acid glucosylceramidase (Homo sapiens) (P04062 whole entry, looked up): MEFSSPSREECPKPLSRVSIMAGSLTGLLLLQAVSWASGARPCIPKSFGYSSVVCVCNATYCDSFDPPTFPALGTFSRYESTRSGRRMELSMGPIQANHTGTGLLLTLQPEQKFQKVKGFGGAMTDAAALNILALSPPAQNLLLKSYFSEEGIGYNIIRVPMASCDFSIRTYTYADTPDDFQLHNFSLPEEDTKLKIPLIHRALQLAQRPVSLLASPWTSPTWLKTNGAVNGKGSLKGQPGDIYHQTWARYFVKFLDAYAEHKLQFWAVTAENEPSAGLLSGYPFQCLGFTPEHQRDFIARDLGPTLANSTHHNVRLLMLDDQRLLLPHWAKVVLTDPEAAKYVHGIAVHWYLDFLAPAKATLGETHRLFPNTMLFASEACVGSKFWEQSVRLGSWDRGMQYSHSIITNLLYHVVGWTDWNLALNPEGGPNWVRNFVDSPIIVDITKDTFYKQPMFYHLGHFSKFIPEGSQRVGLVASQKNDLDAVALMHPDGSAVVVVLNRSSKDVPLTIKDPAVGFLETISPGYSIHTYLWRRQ
Sequence of Cytochrome P450 2C19 (Homo sapiens) (P33261 whole entry, looked up): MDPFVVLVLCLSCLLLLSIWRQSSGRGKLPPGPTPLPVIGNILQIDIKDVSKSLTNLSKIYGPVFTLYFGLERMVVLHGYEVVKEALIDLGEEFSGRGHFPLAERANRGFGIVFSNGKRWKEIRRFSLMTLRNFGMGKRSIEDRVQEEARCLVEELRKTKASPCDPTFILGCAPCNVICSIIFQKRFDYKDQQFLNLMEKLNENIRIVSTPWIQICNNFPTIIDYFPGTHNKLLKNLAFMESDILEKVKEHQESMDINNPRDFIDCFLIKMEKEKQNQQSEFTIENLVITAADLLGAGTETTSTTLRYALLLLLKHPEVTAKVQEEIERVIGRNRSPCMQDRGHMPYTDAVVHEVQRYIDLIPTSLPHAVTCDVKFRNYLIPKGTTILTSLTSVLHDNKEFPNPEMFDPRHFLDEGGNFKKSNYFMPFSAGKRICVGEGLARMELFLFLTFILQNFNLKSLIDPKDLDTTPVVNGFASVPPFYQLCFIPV
Sequence of Ubiquitin carboxyl-terminal hydrolase 1 (Homo sapiens) (O94782 whole entry, looked up): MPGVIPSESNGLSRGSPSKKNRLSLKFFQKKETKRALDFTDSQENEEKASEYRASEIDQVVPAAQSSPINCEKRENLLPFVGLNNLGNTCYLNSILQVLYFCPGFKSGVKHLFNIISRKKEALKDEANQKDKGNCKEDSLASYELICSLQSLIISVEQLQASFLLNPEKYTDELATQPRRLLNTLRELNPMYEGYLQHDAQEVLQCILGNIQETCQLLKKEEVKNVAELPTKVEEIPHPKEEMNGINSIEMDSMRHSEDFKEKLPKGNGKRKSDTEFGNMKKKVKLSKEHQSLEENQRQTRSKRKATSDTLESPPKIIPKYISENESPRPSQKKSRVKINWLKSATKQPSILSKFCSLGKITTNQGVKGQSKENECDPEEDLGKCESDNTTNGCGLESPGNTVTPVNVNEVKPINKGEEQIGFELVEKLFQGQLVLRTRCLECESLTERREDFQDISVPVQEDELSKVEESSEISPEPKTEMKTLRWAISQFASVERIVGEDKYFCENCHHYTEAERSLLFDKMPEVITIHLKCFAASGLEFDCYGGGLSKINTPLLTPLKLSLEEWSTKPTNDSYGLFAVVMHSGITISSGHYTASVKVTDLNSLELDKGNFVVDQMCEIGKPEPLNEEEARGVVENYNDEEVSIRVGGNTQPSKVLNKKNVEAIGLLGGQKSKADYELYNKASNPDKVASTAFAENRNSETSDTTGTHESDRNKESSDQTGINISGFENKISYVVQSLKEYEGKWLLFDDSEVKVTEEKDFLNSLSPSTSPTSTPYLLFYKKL

With `CC(CCc1nc2ccccc2s1)(c1ccc(O)cc1)c1ccc(O)cc1`, the Potency was greater than 11.4 µM in assay [1], greater than 46 µM in [4] and greater than 9.22 µM in assay [5]. Also, the activity change, negative = inhibition is 7.74% in assay [2] and 1.62% in [3]. The Potency entry in [6] and in [7] was “inactive” each time.
For `O=C(O)c1oc(C(=O)O)c(C(=O)O)c1C(=O)O`, the figures for the Potency in assay [1], in [4] and in [5] were greater than 11.4 µM, greater than 46 µM and greater than 9.22 µM, respectively. In addition, the values for the activity change, negative = inhibition in assay [2] and in assay [3] were 10.9% and 7.7%, respectively. For the same compound, the Potency result in [6] and in assay [7] was “inactive” each time.
`Cc1cc(OCC(=O)O)c(Cl)cc1Cl`: the Potency is greater than 11.4 µM in assay [1], greater than 46 µM in assay [4] and greater than 9.22 µM in [5]. The activity change, negative = inhibition in [2] was 2.52%; in [3] it was 2.25%. For the same compound, the Potency entry in assay [6] and in assay [7] was “inactive” throughout.
`CN1CCC[C@@H]1c1cccnc1.O=C(O)c1ccccc1O.O=C([OH2+])c1ccccc1O.O=C([OH2+])c1ccccc1O.O=C([OH2+])c1ccccc1O.[Mn]`: the Potency in assay [1] was greater than 11.4 µM. Also, the activity change, negative = inhibition in [2] is 13.3%; in [3] it was -2.84%. The activity, negative = inhibition in assay [8] is -11.4%. The Potency result in [6] and in assay [7] was “inactive” each time.
Regarding `CC1(C)[C@@H]2CC[C@@]1(CS(=O)(=O)Nc1ccccc1)C(=O)C2`, the Potency in assay [1] was greater than 11.4 µM; in assay [5] it was greater than 9.22 µM; in assay [9] it was 2 µM (active). The values for the activity change, negative = inhibition in assay [2] and in assay [3] were -11.4% and 4.16%, respectively. Besides, the activity, negative = inhibition in [8] was -7%. Also, the Potency result in [6] and in [7] was “inactive” throughout.
Take `OC[C@@H]1CCC[C@H](n2cnc3c(=S)nc[nH]c32)O1`: the results for the Potency in assay [1], in [4] and in assay [5] were greater than 11.4 µM, greater than 46 µM and greater than 9.22 µM, respectively. Further, the activity change, negative = inhibition is 1.32% in assay [2] and 24.8% in assay [3]. Also, the Potency result in assay [6] and in assay [7] was “inactive” throughout.
Take `O=C1OC2(c3ccc(O)cc3Oc3cc(O)ccc32)c2c1c(-c1ccccc1)c(-c1ccccc1)c(-c1ccccc1)c2-c1ccccc1`: the Potency is greater than 11.4 µM in assay [1] and greater than 9.22 µM in assay [5]. Further, the activity change, negative = inhibition in [2] was -28.2%; in assay [3], 5.71%. In [8], the activity, negative = inhibition is -17.7%. In addition, the Potency entry in assay [6] and in assay [7] was “inactive” throughout.
Consider `COc1cc(NCC[C@@H]2CCCCN2)c2ncccc2c1`, for which the results for the Potency in assay [1] and in [5] were greater than 11.4 µM and greater than 9.22 µM, respectively. Also, the values for the activity change, negative = inhibition in assay [2] and in assay [3] were 28.5% and -23.9%, respectively. The activity, negative = inhibition in assay [8] is 13.7%. Besides, the Potency result in assay [6] and in assay [7] was “inactive” in each case.
Turning to `Cn1c(=O)c2[nH]c(CSCc3ccccc3)nc2n(C)c1=O`, the Potency is greater than 11.4 µM in [1], greater than 46 µM in assay [4] and greater than 9.22 µM in [5]. The activity change, negative = inhibition was 12.7% in assay [2] and 8.43% in [3]. Moreover, the activity, negative = inhibition in assay [8] is 4.21%. Further, the Potency result in [7] and in assay [9] was “inactive” each time.
Take `CCOC(=O)Cn1c(C(F)(F)F)nc2nc(Cl)c(Cl)nc21`: the Potency in assay [1] is greater than 11.4 µM; in [4], greater than 46 µM; in assay [5], greater than 9.22 µM. In addition, the figures for the activity change, negative = inhibition in [2] and in [3] were 6.84% and -10.5%, respectively. Further, the Potency result in assay [6] and in [7] was “inactive” throughout.
In the case of `O=C(O)C[C@H](Nc1ccccc1)C(=O)O`, the Potency was greater than 11.4 µM in assay [1], greater than 46 µM in [4] and greater than 9.22 µM in assay [5]. In addition, the activity change, negative = inhibition in [2] is 0.63%; in [3], 19.5%. Besides, the Potency entry in assay [6] and in assay [7] was “inactive” in each case.
Consider `O=C(O)C(Cl)(c1ccccc1)c1ccccc1`, for which the Potency was greater than 11.4 µM in assay [1] and greater than 9.22 µM in assay [5]. Moreover, the activity change, negative = inhibition in assay [2] is 1.69%; in assay [3] it was 6.6%. In addition, the activity, negative = inhibition in assay [8] is -5.62%. Moreover, the Potency result in [6] and in assay [7] was “inactive” in each case.
With `Cc1c(-c2nc(N)nc(C3CC3)c2C)nc(N)nc1C1CC1`, the Potency was greater than 11.4 µM in assay [1] and greater than 9.22 µM in [5]. Also, the activity change, negative = inhibition in assay [2] is 2.87%; in assay [3], 4.67%. Besides, the activity, negative = inhibition in [8] is 5.17%. The Potency entry in assay [6] and in [7] was “inactive” each time.
For `COc1ccccc1-c1nc(NCCc2cnc[nH]2)c2ccccc2n1`, the Potency in [1] is greater than 11.4 µM; in assay [4] it was greater than 46 µM; in assay [5] it was greater than 46 µM. Besides, the activity change, negative = inhibition in assay [2] is 17.1%. For the same compound, the activity, negative = inhibition in assay [8] is 22.8%. The Potency result in [6], in [7] and in assay [10] was “inactive” throughout.
